The values that follow come from ChEMBL document CHEMBL1157539, “Thousands of chemical starting points for antimalarial lead identification” (Nature, 2010).

The structures appear in SMILES notation.

What all share (type): functional
The subject of assay [1] is Plasmodium falciparum. The assay is described as follows: GSK_TCMDC: Inhibition of Plasmodium falciparum 3D7 in whole red blood cells, using parasite LDH activity as an index of growth. Test compounds present at 2uM.
In assay [2] the test system is Plasmodium falciparum. Kind of assay: GSK_TCMDC: Inhibition of Plasmodium falciparum Dd2 in whole red blood cells, using parasite LDH activity as an index of growth. Test compounds present at 2uM.
In assay [3] the test system is HepG2. The assay is described as follows: GSK_TCMDC: Percent inhibition of human HepG2 cell line. Test compounds present at 10uM.

As a reminder, the Inhibition is the relative decrease from the control value, in per cent. Low readings indicate little suppression, high ones strong suppression. Regarding `Cn1c(N)c(N=O)c(=O)[nH]c1=O`, the Inhibition is given as 97% in assay [1], 82% in assay [2] and 58% in assay [3].

Turning to `COc1ccc(NC(=O)NC2CCN(c3ccnc4cc(Cl)ccc34)CC2)cc1.O=C(O)C(F)(F)F`, the Inhibition in assay [1] amounted to 83%; in assay [2] it was 64%; in assay [3], 5%.

With `Cl.O=c1cc(NCCCNCc2ccc(Cl)c(Cl)c2)[nH]c2ccc(Oc3ccccc3)cc12`, the Inhibition in assay [1] stood at 92%; in assay [2], 29%; in assay [3], 1%.

With `CN(C)CCCNc1ccnc2cc(Cl)ccc12`, the Inhibition in assay [1] is given as 100%; in assay [2], 100%; in assay [3] it was 10%.

As to `COc1cccc2c(NN=Cc3cccc(F)c3)ccnc12`, the Inhibition is listed as 99% in assay [1], 44% in assay [2] and 12% in assay [3].

As for `CCOC(=O)c1ccc(NC(=O)Nc2ccc(-c3cccc(-c4nc5ccccc5[nH]4)c3)cc2)cc1`, the values for the Inhibition in assay [1], in assay [2] and in assay [3] were 100%, 99% and 94%, respectively.

For the compound `COc1ccc2ncc(F)c(CCN3CCC(NCc4cc(F)c5c(c4)OCCO5)CC3)c2n1.Cl`, the Inhibition in assay [1] stood at 100%; in assay [2] it was 67%; in assay [3], 15%.

Turning to `CCCN(CC1CC1)c1nc(C)nc2c(-c3ccccc3)cc(C)cc12`, the Inhibition in assay [1] turned out to be 96%; in assay [2], 78%; in assay [3], 72%.

As for `CC1CCN(Cc2cccc(C(=O)NCc3ccc(F)c(-c4cccc(CN5CCN[C@@H](C)C5)c4)c3)c2)CC1.O=C(O)C(F)(F)F`, the Inhibition in assay [1] is reported as 91%; in assay [2], 64%; in assay [3], 26%.

Take `CNC(=O)CNC(=O)COc1cccc2ccccc12`: the Inhibition is recorded as 98% in assay [1], 0% in assay [2] and 3% in assay [3].

`Cc1cc2c(cc1C(F)(F)F)N(C(=O)Nc1cc(C(=O)NCCN(C)C)cc(C(F)(F)F)c1)CC2`: the Inhibition in assay [1] amounted to 100%; in assay [2] it was 50%; in assay [3] it was 19%.

Take `COc1ccc2nccc([C@@H](O)CN3CCC(NS(=O)(=O)c4cc5c(cc4Cl)SCC(=O)N5)CC3)c2c1.O=C(O)C(=O)O`: the Inhibition came out at 88% in assay [1], 0% in assay [2] and 5% in assay [3].

Turning to `O=C(Nc1ccc(CN2CCOCC2)cc1)c1ccc(-c2ccc(Cl)cc2)o1`, the Inhibition in assay [1] worked out at 98%; in assay [2] it was 11%; in assay [3], 22%.

`COc1ccc(N2CCN(CCCNC(=O)c3ccc(NC(=O)c4cc(Cl)cc(Cl)c4)cc3)CC2)c(OC)c1`: the Inhibition in assay [1] is given as 100%; in assay [2], 79%; in assay [3] it was 21%.

Regarding `O=C(O)C(F)(F)F.Oc1ccc2[nH]c(-c3cccc(F)c3)nc2c1CNCc1ccccc1`, the Inhibition is 92% in assay [1], 55% in assay [2] and 29% in assay [3].

On to `Cc1cccc2nc(-c3ccc(-c4cccc(NC(=O)Nc5ccc(Cl)cc5)c4)s3)[nH]c12`, for which the figures for the Inhibition in assay [1], in assay [2] and in assay [3] were 100%, 52% and 25%, respectively.

For the compound `CCCCOc1cc(OC)c2ccccc2c1CCNCCCCNCCc1c(OCCCC)cc(OC)c2ccccc12.CS(=O)(=O)O`, the Inhibition is 82% in assay [1], 82% in assay [2] and 100% in assay [3].

For the compound `COc1cc(F)c2ncc(C#N)c(CCN3CCC(NCc4ccc5c(c4)OCCO5)CC3)c2c1.Cl`, the Inhibition in assay [1] stood at 97%; in assay [2], 59%; in assay [3], 5%.

As to `COc1nc2c(CCN3CC[C@H](NCc4ccc5c(c4)NC(=O)CO5)[C@H](O)C3)c(Cl)cnc2cc1F.Cl`, the figures for the Inhibition in assay [1], in assay [2] and in assay [3] were 90%, 22% and 21%, respectively.

Consider `NS(=O)(=O)c1ccc(Nc2nccc(-c3c(-c4cccc(NC(=O)c5c(F)cccc5F)c4)nn4ccccc34)n2)cc1`, for which the Inhibition in assay [1] was 93%; in assay [2], 89%; in assay [3] it was 83%.

On to `CC(C)N1CCN(C(CN2CCN(CCCOc3cccc(F)c3)CC2)c2ccc(F)cc2)CC1.Cl` (stereo not drawn), for which the Inhibition worked out at 92% in assay [1], 38% in assay [2] and 38% in assay [3].

On to `O=C(NCCNc1ccnc(Nc2ccc(F)cc2)n1)Nc1ccccc1F`, for which the Inhibition in assay [1] is recorded as 93%; in assay [2], 4%; in assay [3], 22%.

With `CC(CCCCC(=O)Nc1ccc(CC(C)NCCc2cccc(Cl)c2)cc1)NCCc1cccc(Cl)c1` (stereo not drawn), the Inhibition in assay [1] was determined as 91%; in assay [2] it was 0%; in assay [3] it was 28%.

Consider `CCN(CC)c1ccc2nc(N)nc(N)c2c1Cl.Cl`, for which the Inhibition in assay [1] worked out at 92%; in assay [2] it was 1%; in assay [3], 62%.

`O=C(Nc1ccccc1)c1nn(CCCN2CCC(N3CCCC3)CC2)cc1-c1ccc(Cl)c(Cl)c1`: the Inhibition worked out at 100% in assay [1], 98% in assay [2] and 31% in assay [3].

Regarding `Br.c1cc(Nc2nc(-c3ccc(-c4csc(Nc5ccncc5)n4)cc3)cs2)ccn1`, the Inhibition in assay [1] is on record as 100%; in assay [2], 99%; in assay [3], 91%.

Consider `COc1ccc(S(=O)(=O)Nc2ccc(C(=O)NCc3ccc(C(F)(F)F)cc3)cc2)cc1N1CCN(CC2CC2)CC1.O=C(O)C(F)(F)F`, for which the Inhibition is listed as 95% in assay [1], 1% in assay [2] and 34% in assay [3].

As for `O=C(Nc1ccc(OC2CCN(Cc3ccc(F)cc3)CC2)c(Cl)c1)c1ccccc1.O=C(O)C(F)(F)F`, the Inhibition in assay [1] is 90%; in assay [2] it was 89%; in assay [3], 16%.

As for `Cl.N=C(NCCc1ccc(Cl)cc1)c1ccc(Cl)c(Cl)c1`, the Inhibition in assay [1] was found to be 100%; in assay [2], 42%; in assay [3], 43%.

In the case of `COc1ccc(CNC(=O)NC2CCN(c3ccnc(Nc4ccc(OC)cc4)n3)C2)cc1` (stereo not drawn), the Inhibition in assay [1] is recorded as 87%; in assay [2] it was 80%; in assay [3], 27%.

With `Cc1ccc(/C=C/C(=O)N2CCC(CCN3CCC(c4c[nH]c5ccccc45)CC3)CC2)cc1C`, the Inhibition is listed as 94% in assay [1], 5% in assay [2] and 50% in assay [3].
